Laboratory results taken from PubChem BioAssay (NCI).
Values joined by “and” are separate entries in the source; they are usually repeats but may differ in a detail not shown here. Identical values can stand only once. About 83,000 compounds went through this panel and 20% of them were active in at least one assay; those are over-represented in the sample as a whole.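 The test compound was applied at a single concentration to cells in 96-well plates for 48 hours, and percent growth was recorded.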 Values without a mark were called inactive. Active and inactive are the calls of the source. The calls were made as follows: active = growth percent below 10; inactive = the rest.

These compounds were tested on HL-60(TB) leukemia (assay: NCI-60 one-dose screen, 48 h (100 = growth as untreated, 0 = no growth, -100 = all killed)). Settings: 10 µM unless noted.

Row | SMILES | growth
1 | COc1cccc(-c2nc3occn3c2-c2ccnc(NCCCNS(=O)(=O)c3cccc(F)c3)n2)c1 | 112%
2 | NS(=O)(=O)c1ccc(CCN2C(=O)C=CC2=O)cc1 | 99.6%
3 | C#Cc1ccccc1NC(=O)c1sc2nc3c(cc2c1N)CCCCCC3 | 92.7%
4 | COc1cccc(CCC2CCCN(c3cc(C)nc(N)n3)C2)c1 (stereo not given) | 1.26% (active)
5 | N#Cc1c(-c2ccc(C(F)(F)F)cc2)cc(NCC2CCS(=O)(=O)CC2)n2c1nc1ccccc12 | 88.5%
6 | CCOc1ccc(/C=N/N=C(N)N)cc1OCC | 64.5%
7 | O=C1NN(C(=O)c2ccc(Cl)cc2)C(c2ccccc2)=N/C1=C\c1ccc(F)cc1 | -3.45% (active)
8 | CCN(CC)c1nc(SCc2ccccc2Cl)ncc1C | 89.7%
9 | CN1CCN(CCCOc2cccc3nc(Nc4ccc(Cl)c(F)c4)ccc23)CC1 | 61.9%
10 | CNC(=O)c1cc(Oc2ccc3nc(NC(C)=O)sc3c2)ccn1 | 98.9%
11 | CCCCN(CCCC)CCCO | 95.5%
12 | CN[C@]12CC3(C=CC(=O)C=C3)O[C@@]1(Cc1ccc(OC)cc1)N(C)C(=O)N2 | -3.53% (active)
13 | CCOc1ccc2[nH]c(=S)sc2c1 | 78.9%
14 | Clc1ccc(Nc2nnc(COc3ccccc3)c3ccccc23)cc1 | -15.7% (active)
15 | CCSc1nc(Cl)c(C#N)c(-c2ccc(F)cc2)n1 | 81.3%
16 | Nc1n[nH]c2cccc(C#Cc3cccc(NC(=O)c4cccc(C(F)(F)F)c4)c3)c12 | 9.22% (active)
17 | CCOC(=O)C1=C(C)NC(C)=C(C(=O)OCC)C1 | 110% and 102%
18 | CCCCn1c(=O)[nH]c(N)c(C(c2ccc(Cl)cc2)c2c(N)[nH]c(=O)n(CCCC)c2=O)c1=O | 13.2%
19 | COc1ccccc1NC(=O)N=Nc1c(O)[nH]c2ccccc12 | 93.8%
20 | Cc1cnc(C(=O)NNc2nc3sc4c(c3c(=O)n2C)C(C)CCC4)cn1 (stereo not given) | -32.3% (active)

Row | SMILES | growth
21 | O=C(Cc1ccccn1)C(F)(F)C(F)(F)C(F)(F)F | 105%
22 | O=C1C=Cc2ncccc2C1=O | 57.7%
23 | COc1cc2cc(Oc3ccc(NC(=O)Nc4ccc(Cl)c(Cl)c4)cc3)c(C)nc2cc1OC | 9.64% (active)
24 | COc1c(B(O)O)cccc1-c1nc2ccc3n[nH]c(F)c3c2c2c1CCCC2 | 20%
25 | Cc1ccc(F)c(NC(=O)Nc2ccc(-c3cccc4[nH]nc(N)c34)cc2)c1 | 7.97% (active)
26 | CN(C)CCNc1nc2ccccc2c2c(=O)c3ccccc3sc12 | 9.19% (active)
27 | CNC(=O)c1ccc(C)c(-n2c(C)cc(OCc3ccc(F)cc3F)c(Br)c2=O)c1 | 61.1% and 91%
28 | COc1ccc(-c2csc(NC(=O)CN3CCN(c4cc5c(cc4F)c(=O)c(C(=O)O)cn5C4CC4)CC3)n2)cc1 | -25% (active)
29 | COc1cc(N2C(=O)[C@H](O)C2c2ccc(SC)cc2)cc(OC)c1OC (stereo not given in full) | -41% (active)
30 | O=C(c1cc2ccccc2o1)c1nn(-c2ccccc2)/c(=N/N=Cc2cn(-c3ccccc3)nc2-c2cc3ccccc3oc2=O)s1 | 98.2%
31 | CN1CCN(Cc2ccc(NC(=O)c3ccc(C#N)c(C#Cc4cnc(N)c5ncccc45)c3)cc2C(F)(F)F)CC1 | 60.8%
32 | COc1ccc(COC(C)=O)cc1 | 112%
33 | CCC1OC(OC)C=CC1=O (stereo not given) | 77%
34 | Cc1cc(Nc2ccc(Cl)c(Cl)c2)nc(N)n1 | 62.7%
35 | Cc1oc2ncnc(Nc3ccccc3)c2c1C(=O)NCCO | 64.9%
36 | N#Cc1c(-c2ccc(Cl)cc2)cc(-c2cc3ccccc3o2)nc1SCC(=O)c1ccc(Cl)cc1 | 123%
37 | COc1ccc(/C=C/C(=O)c2ccc(OC)c(OC)c2)cc1O | 81.5%
38 | N=C(N)c1ccc(-c2ccc(-c3cncc4ccccc34)s2)cc1F | -45.5% (active)
39 | NCCCNc1nc2ccccc2c2c(=O)c3cccc(F)c3sc12 | 13.9%
40 | COc1cnc2c(c1)C(=O)c1c-2n(CCCNCCO)c(=O)c2ccncc12 | 16.1%
